{"source": "PubChem BioAssay", "key": {"[1]": {"system": "XIP peptide (Xip251-270) binding", "assay": "small-molecule binders of XIP peptide, primary screen, biochemical, small-molecule microarray, fluorescence 635/667 nm, 0.1 µg/mL protein (AID 1182)", "conditions": "fluorescent protein binding, 635 nm, higher = more signal, called active from +8 up or from −8 down"}, "XIP peptide (Xip251-270)": {"system": "XIP peptide (Xip251-270)", "assay": "small-molecule binders of XIP peptide, primary screen, biochemical, small-molecule microarray, fluorescence 635/667 nm, 0.5 µg/mL protein (AID 1183)", "conditions": "small-molecule microarray binding, fluorescence 635 nm; higher = more signal"}, "[2]": {"assay": "Plasmodium falciparum growth inhibition, primary screen, strain 3D7, DAPI fluorescence, 100 nL (AID 1184);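 further: parasites grown inside human red blood cells in medium with human serum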", "conditions": "P. falciparum 3D7 growth, 3 d, higher = more signal"}, "[3]": {"molecular_target": "Homeobox protein Hox-A13 (Mus musculus) (UniProt Q62424)", "sequence (Q62424 whole entry, looked up)": "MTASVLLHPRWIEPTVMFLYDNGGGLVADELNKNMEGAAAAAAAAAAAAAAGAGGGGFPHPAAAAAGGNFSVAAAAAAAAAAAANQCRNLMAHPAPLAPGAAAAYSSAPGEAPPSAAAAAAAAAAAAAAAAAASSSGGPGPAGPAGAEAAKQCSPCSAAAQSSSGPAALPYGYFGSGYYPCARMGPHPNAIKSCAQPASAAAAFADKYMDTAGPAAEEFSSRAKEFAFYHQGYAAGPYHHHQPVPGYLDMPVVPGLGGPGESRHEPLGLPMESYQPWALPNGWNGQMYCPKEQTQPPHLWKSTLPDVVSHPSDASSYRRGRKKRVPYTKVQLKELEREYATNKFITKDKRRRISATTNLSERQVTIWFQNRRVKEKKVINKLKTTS", "assay": "inhibitors of HoxA13-DNA binding, primary screen, biochemical, fluorescence polarization, labeled oligonucleotide (AID 1185)", "conditions": "15 min, higher = more signal, called active from +8 up or from −8 down"}, "[4]": {"assay": "inhibitors of hydroxyurea-induced Chk1 phosphorylation, primary screen, imaging, HeLa, phospho-Chk1 antibody, percent positive cells (AID 1186)", "conditions": "hydroxyurea-induced phospho-Chk1 immunofluorescence imaging, higher = more signal"}, "[5]": {"assay": "inhibitors of hydroxyurea-induced Chk1 phosphorylation, primary screen, imaging, HeLa, phospho-Chk1 nuclear intensity (AID 1187)", "conditions": "hydroxyurea-induced phospho-Chk1 immunofluorescence imaging, higher = more signal"}}, "note": "Calls of active or inactive are those of the source. Unless noted, how the calls were made is not given here.", "data": [{"smiles": "COC(=O)[C@@]1(Cc2ccc(OC)cc2)[C@@H]2C(=CC(=O)[C@H]2CC(=O)C(=O)N(C)C)CN1C(=O)c1ccccc1", "values": [{"measurement": "composite z-score", "setting": "[1]", "value": "0.0312 (inactive)"}, {"measurement": "composite z-score", "setting": "XIP peptide (Xip251-270)", "value": 0.739}, {"measurement": "z-score", "setting": "[2]", "value": -1.73}, {"measurement": "z-score", "setting": "[3]", "value": "-3.95 (inactive)"}, {"measurement": "z-score", "setting": "[4]", "value": "-0.246 (inactive)"}, {"measurement": "z-score", "setting": "[5]", "value": "-0.0503 (inactive)"}]}, {"smiles": "O=c1n(-c2ccccc2)c(=O)n2n1CC(COc1ccccc1)=C([C@H](O)CCc1ccccc1)[C@@H]2CO", "values": [{"measurement": "composite z-score", "setting": "[1]", "value": "0.0148 (inactive)"}, {"measurement": "composite z-score", "setting": "XIP peptide (Xip251-270)", "value": -0.407}, {"measurement": "z-score", "setting": "[2]", "value": -0.601}, {"measurement": "z-score", "setting": "[3]", "value": "-7.77 (inactive)"}, {"measurement": "z-score", "setting": "[4]", "value": "-0.268 (inactive)"}, {"measurement": "z-score", "setting": "[5]", "value": "0.771 (inactive)"}]}, {"smiles": "COc1ccc([Si](C)(C)[C@@H]2[C@@H](CC(=O)N3Cc4ccccc4C[C@H]3CO)O[C@]3(C(=O)N(Cc4cccc(N5C(=O)c6cccc7cccc5c67)c4)c4ccccc43)[C@H]2C)cc1", "values": [{"measurement": "composite z-score", "setting": "[1]", "value": "1.26 (inactive)"}, {"measurement": "composite z-score", "setting": "XIP peptide (Xip251-270)", "value": 0.574}, {"measurement": "z-score", "setting": "[2]", "value": -2.59}, {"measurement": "z-score", "setting": "[3]", "value": "-1.47 (inactive)"}, {"measurement": "z-score", "setting": "[4]", "value": "0.115 (inactive)"}, {"measurement": "z-score", "setting": "[5]", "value": "-0.0849 (inactive)"}]}, {"smiles": "O=C1O[C@@H](c2ccccc2)[C@@H](c2ccccc2)N2[C@@H](c3ccc(O)cc3)[C@]3(C(=O)Nc4ccc(C#CC5(O)CCCCCC5)cc43)[C@@H](C(=O)NC[C@H](O)c3ccccc3)[C@H]12", "values": [{"measurement": "composite z-score", "setting": "[1]", "value": "0.0382 (inactive)"}, {"measurement": "composite z-score", "setting": "XIP peptide (Xip251-270)", "value": 0.691}, {"measurement": "z-score", "setting": "[2]", "value": -0.627}, {"measurement": "z-score", "setting": "[3]", "value": "-3.55 (inactive)"}, {"measurement": "z-score", "setting": "[4]", "value": "0.206 (inactive)"}, {"measurement": "z-score", "setting": "[5]", "value": "0.345 (inactive)"}]}, {"smiles": "COC(=O)[C@@]1(Cc2ccc(OC)cc2)[C@H]2c3cc(C(=O)N4CCCC4)n(Cc4c(-c5ccccc5)noc4C)c3C[C@H]2CN1C(=O)c1ccccc1", "values": [{"measurement": "composite z-score", "setting": "[1]", "value": "2.97 (inactive)"}, {"measurement": "composite z-score", "setting": "XIP peptide (Xip251-270)", "value": 0.473}, {"measurement": "z-score", "setting": "[2]", "value": -1.3}, {"measurement": "z-score", "setting": "[3]", "value": "-3.25 (inactive)"}, {"measurement": "z-score", "setting": "[4]", "value": "-0.279 (inactive)"}, {"measurement": "z-score", "setting": "[5]", "value": "-0.313 (inactive)"}]}, {"smiles": "CCOC(=O)C1=CC[C@@H](c2ccccc2C(F)(F)F)N(S(=O)(=O)c2ccc(C)cc2)[C@H]1c1ccc(C#N)cc1", "values": [{"measurement": "composite z-score", "setting": "[1]", "value": "0.205 (inactive)"}, {"measurement": "composite z-score", "setting": "XIP peptide (Xip251-270)", "value": 0.534}, {"measurement": "z-score", "setting": "[2]", "value": -2.2}, {"measurement": "z-score", "setting": "[3]", "value": "-0.224 (inactive)"}, {"measurement": "z-score", "setting": "[4]", "value": "0.479 (inactive)"}, {"measurement": "z-score", "setting": "[5]", "value": "-0.581 (inactive)"}]}, {"smiles": "O=C1O[C@H](c2ccccc2)[C@H](c2ccccc2)N2[C@H]1[C@@H](C(=O)Nc1nc3ccccc3s1)[C@]1(C(=O)Nc3ccccc31)[C@H]2c1ccc(OCCO)cc1", "values": [{"measurement": "composite z-score", "setting": "[1]", "value": "-0.434 (inactive)"}, {"measurement": "composite z-score", "setting": "XIP peptide (Xip251-270)", "value": 0.652}, {"measurement": "z-score", "setting": "[2]", "value": -1.33}, {"measurement": "z-score", "setting": "[3]", "value": "1.24 (inactive)"}, {"measurement": "z-score", "setting": "[4]", "value": "0.0458 (inactive)"}, {"measurement": "z-score", "setting": "[5]", "value": "-0.0249 (inactive)"}]}, {"smiles": "O=C1O[C@@H](c2ccccc2)[C@@H](c2ccccc2)N2[C@@H](c3ccc(OCCO)cc3)[C@]3(C(=O)Nc4ccccc43)[C@@H](C(=O)O)[C@H]12", "values": [{"measurement": "composite z-score", "setting": "[1]", "value": "0.442 (inactive)"}, {"measurement": "composite z-score", "setting": "XIP peptide (Xip251-270)", "value": -0.105}, {"measurement": "z-score", "setting": "[2]", "value": -1.29}, {"measurement": "z-score", "setting": "[3]", "value": "-6.16 (inactive)"}, {"measurement": "z-score", "setting": "[4]", "value": "-0.33 (inactive)"}, {"measurement": "z-score", "setting": "[5]", "value": "-0.413 (inactive)"}]}, {"smiles": "CCOc1cc(C(O)C2C=CC3C(=O)N(C)C(=O)C3N2Nc2ccccc2)ccc1O", "note": "(stereo unspecified)", "values": [{"measurement": "composite z-score", "setting": "[1]", "value": "0.705 (inactive)"}, {"measurement": "composite z-score", "setting": "XIP peptide (Xip251-270)", "value": 0.273}, {"measurement": "z-score", "setting": "[2]", "value": -0.211}, {"measurement": "z-score", "setting": "[3]", "value": "-2.42 (inactive)"}, {"measurement": "z-score", "setting": "[4]", "value": "-0.0768 (inactive)"}, {"measurement": "z-score", "setting": "[5]", "value": "-0.677 (inactive)"}]}, {"smiles": "C=CCNC(=O)[C@H]1[C@@H]2C(=O)O[C@@H](c3ccccc3)[C@@H](c3ccccc3)N2[C@@H](c2ccc(O)cc2)[C@]12C(=O)N(C(=O)OCCOC)c1ccccc12", "values": [{"measurement": "composite z-score", "setting": "[1]", "value": "0.995 (inactive)"}, {"measurement": "composite z-score", "setting": "XIP peptide (Xip251-270)", "value": 0.742}, {"measurement": "z-score", "setting": "[2]", "value": -1.38}, {"measurement": "z-score", "setting": "[3]", "value": "-3.73 (inactive)"}, {"measurement": "z-score", "setting": "[4]", "value": "0.175 (inactive)"}, {"measurement": "z-score", "setting": "[5]", "value": "-0.0776 (inactive)"}]}, {"smiles": "CN(C)C(=O)[C@@]1(CCS(=O)(=O)c2ccccc2)N=C(c2ccc(OCCCO)cc2)O[C@H]1c1ccccc1", "values": [{"measurement": "composite z-score", "setting": "[1]", "value": "0.77 (inactive)"}, {"measurement": "composite z-score", "setting": "XIP peptide (Xip251-270)", "value": 0.704}, {"measurement": "z-score", "setting": "[2]", "value": -1.48}, {"measurement": "z-score", "setting": "[3]", "value": "-6.87 (inactive)"}, {"measurement": "z-score", "setting": "[4]", "value": "-0.13 (inactive)"}, {"measurement": "z-score", "setting": "[5]", "value": "-0.0208 (inactive)"}]}, {"smiles": "CN(C)CCCNC(=O)[C@@H]1c2ccccc2C(=O)N(Cc2ccccc2Cl)[C@H]1c1ccc(CO)cc1", "values": [{"measurement": "composite z-score", "setting": "[1]", "value": "0.596 (inactive)"}, {"measurement": "composite z-score", "setting": "XIP peptide (Xip251-270)", "value": 0.285}, {"measurement": "z-score", "setting": "[2]", "value": -0.424}, {"measurement": "z-score", "setting": "[3]", "value": "-2.58 (inactive)"}, {"measurement": "z-score", "setting": "[4]", "value": "0.0357 (inactive)"}, {"measurement": "z-score", "setting": "[5]", "value": "0.0322 (inactive)"}]}, {"smiles": "Cc1ccc(S[C@]2(C(=O)NCCCN(C)C)CC(=O)N(C3CCCCC3)[C@@H]2c2ccc(CO)cc2)cc1", "values": [{"measurement": "composite z-score", "setting": "[1]", "value": "0.332 (inactive)"}, {"measurement": "composite z-score", "setting": "XIP peptide (Xip251-270)", "value": 0.0388}, {"measurement": "z-score", "setting": "[2]", "value": -1.54}, {"measurement": "z-score", "setting": "[3]", "value": "-1.9 (inactive)"}, {"measurement": "z-score", "setting": "[4]", "value": "0.487 (inactive)"}, {"measurement": "z-score", "setting": "[5]", "value": "0.866 (inactive)"}]}, {"smiles": "COc1cc2c(cc1O)C(C)N(Cc1ccc([N+](=O)[O-])o1)CC2", "note": "(stereo unspecified)", "values": [{"measurement": "composite z-score", "setting": "[1]", "value": "0.563 (inactive)"}, {"measurement": "composite z-score", "setting": "XIP peptide (Xip251-270)", "value": 0.962}, {"measurement": "z-score", "setting": "[2]", "value": -1.2}, {"measurement": "z-score", "setting": "[3]", "value": "-6.22 (inactive)"}, {"measurement": "z-score", "setting": "[4]", "value": "0.0111 (inactive)"}, {"measurement": "z-score", "setting": "[5]", "value": "0.264 (inactive)"}]}, {"smiles": "O=C1OCCC=C[C@H]2OC34C=CCN(Cn5nnc6ccccc65)C(=O)[C@H]3N(CCCCCCO)C(=O)[C@@H]4C12", "note": "(stereo partly specified)", "values": [{"measurement": "composite z-score", "setting": "[1]", "value": "1.62 (inactive)"}, {"measurement": "composite z-score", "setting": "XIP peptide (Xip251-270)", "value": -0.948}, {"measurement": "z-score", "setting": "[2]", "value": 0.006}, {"measurement": "z-score", "setting": "[3]", "value": "-3.78 (inactive)"}, {"measurement": "z-score", "setting": "[4]", "value": "-0.667 (inactive)"}, {"measurement": "z-score", "setting": "[5]", "value": "-0.21 (inactive)"}]}, {"smiles": "CC(C)N1CC=CC23O[C@@H]4C=CCOC(=O)[C@@H]4[C@H]2C(=O)N(CCCO)[C@@H]3C1=O", "note": "(stereo partly specified)", "values": [{"measurement": "composite z-score", "setting": "[1]", "value": "0.816 (inactive)"}, {"measurement": "composite z-score", "setting": "XIP peptide (Xip251-270)", "value": 0.749}, {"measurement": "z-score", "setting": "[2]", "value": -1.91}, {"measurement": "z-score", "setting": "[3]", "value": "-3.62 (inactive)"}, {"measurement": "z-score", "setting": "[4]", "value": "0.762 (inactive)"}, {"measurement": "z-score", "setting": "[5]", "value": "0.0478 (inactive)"}]}]}
